Source: PubChem BioAssay (NCATS)
Inconclusive results are not listed. Values without a mark were called inactive. Calls of active or inactive are those of the source. The call rests on the fitted dose curve; in most records, active means well fitted cell-killing curve with a large enough effect; inconclusive means small, poorly fitted or top-dose-only effect; inactive means flat fitted curve, though single readings scatter.

assay: qHTS of pediatric cancer cell lines to identify multiple opportunities for drug repurposing: Primary screen for BT-12 cells (AID 1347101); details: BT-12 viability, CellTiter-Glo luminescence, 48 h; series mostly up to 57.3 µM; activity change, negative = cytotoxic: at the top concentration; further: nearly all actives have a fitted effect of over 25% in size
Description: Drug repurposing or repositioning has been offered as a strategy for drug development in oncology programs. This approach has special potential for childhood cancers and other rare or orphan diseases, where the expected return on new drug development has been a disincentive to pharmaceuticals.
In this project we exploit the poly-pharmacology of drugs to discover new indications via phenotypic screening of a panel of 19 well-characterized cell lines derived from solid tumors seen in children and adolescents. The goal is to identify approved drugs with previously unrecognized anticancer properties that has the potential to reveal new mechanisms and biological processes involved in carcinogenesis or drug resistance. We employed a titration-based paradigm (quantitative high-throughput screening or qHTS), where all compounds were tested at multiple concentrations for their effect on cell viability. Concentration-response curves (CRCs) were derived directly from the primary screen, and both potency and efficacy values were used to identify compounds with robust bioactivity profiles. We screened the NIH Chemical Genomics Center (NCGC) Pharmaceutical Collection (NPC) and Mechanism Interrogation Plate (MIPE) small molecule collections of approved and investigational compounds against these cell lines; and measured metabolically active cells after 48 hours of compound treatment as a proxy for cell viability.
Assay Submitter: Nathalia J. Martinez, National Center for Advancing Translational Sciences, National Institutes of Health, Rockville, MD, USA; email: natalia.martinez@nih.gov
[1] Shen, M et al. Quantitative high-throughput phenotypic screening of pediatric cancer cell lines identifies multiple opportunities for drug repurposing. Oncotarget 2017 Dec 19;9(4):4758-4772. PMID 29435139.
The cells were obtained from University of North Carolina (UNC), Pediatric Preclinical Testing Program (PPT), and Coriell Institute (CI).
qHTS cell viability assay:
Cells were assayed in growth media at a density of 500-1,000 cells/well. Five microliters of cells were dispensed into 1,536-well, white, solid-bottom, TC-treated plates (Greiner Bio One) using a multidrop dispenser and incubated at 37 degrees C, 5% CO2, under a humidified atmosphere for 5 hours. Twenty-three nanoliters of compounds and controls (neutral control DMSO or positive control bortezomib at final concentration of 2.3 µM) were subsequently transferred by Kalypsys pintool. For primary screens, the MIPE collection was tested at 11-point dilutions (final concentrations range from 0.78 nM to 46 µM) and the NPC collection at 8-point dilutions (final concentrations range from 0.59 nM to 46 µM). Compounds tested in follow-up screens were assayed at 11-point dilutions. Cells were incubated for 48 hours, followed by addition of 3 µL of CellTiter-Glo (Promega). After a 15 min incubation at room temperature, samples were analyzed for luminescence intensity using a ViewLux High-throughput CCD imager equipped with clear filters.
Potency means the concentration at half of the fitted maximal effect.

| SMILES | activity change, negative = cytotoxic | Potency |
| --- | --- | --- |
| Cc1cc(O)ccc1Cl | 1.85% | – |
| COc1ccc2c(c1)[C@]13CCCCC1C(C2)N(C)CC3 (stereo not given in full) | 2.18% | – |
| CC(=O)N(C)c1cccc(-c2ccnc3c(C(=O)c4cccs4)cnn23)c1 | -4.99% | – |
| O=C1C(I)=CC(=C(c2cc(I)c(O)c(I)c2)c2ccccc2C(=O)O)C=C1I | 7.01% | – |
| CC1=NN=C(c2ccc(N)cc2)c2cc3c(cc2C1)OCO3 | 8.76% | – |
| CCN(CC)C(=O)c1ccc(C2=CC3(CCNCC3)Oc3cccc(O)c32)cc1 | -8.72% | – |
| C[C@@H]1O[C@@H](O[C@@H]2C=C3CC[C@@H]4[C@@H](CC[C@]5(C)[C@H](c6ccc(=O)oc6)CC[C@@]45O)[C@@]3(C)CC2)[C@H](O)[C@H](O)[C@H]1O | – | 19.3 nM (active) |
| Cc1c(C(=O)c2cccc3ccccc23)c2cccc3c2n1[C@H](CN1CCOCC1)CO3 | – | 27300 nM (active) |
| CCCCOC(=O)c1ccccc1C(=O)OCc1ccccc1 | -15.3% [at 116 µM] | – |
| C[C@]12COC(=O)C[C@@H]1CC[C@@H]1[C@H]2CC[C@@]2(C)[C@H]1CC[C@]2(C)O | 13.3% | – |
| CCCCCCCCCCCCCCCC[N+](C)(C)C | – | 7770 nM (active) |
| CCOC(=O)Nc1ccc(NCc2ccc(F)cc2)cc1N | 2.7% | – |
| CC(N[C@H]1C[C@H]1c1ccccc1)c1ccc2c(c1)OCCO2 (stereo not given in full) | 7.6% | – |
| C[C@]12CC[C@H](O)CC1=CC[C@H]1[C@H]3CCC(=O)[C@@]3(C)CC[C@@H]12 | -12.1% | – |
| C[C@H]1CCCC=CC2C[C@H](O)C[C@@H]2[C@H](O)C=CC(=O)O1 (stereo not given in full) | – | 1 nM (active) |
| CN[C@@H](C)[C@H](O)c1ccccc1 | -0.476% | – |
| O=c1[nH]c2ccc(Cl)cc2c(N[C@@H]2CN3CCC2CC3)c1-c1nc2ccccc2[nH]1 | – | 15300 nM (active) |
| COc1ccc(CC2NCCc3cc(OC)c(OC)cc32)cc1OC (stereo not given) | -21.7% | – |
| CN[C@@H]1Cc2cccc3[nH]c(=O)n(c23)C1 | 4.34% | – |
| c1cc2ccc3cccc4ccc(c1)c2c34 | 5.41% [at 116 µM] | – |

| SMILES | activity change, negative = cytotoxic | Potency |
| --- | --- | --- |
| c1cc2c(cc1[C@H]1OC[C@H]3[C@H]1CO[C@H]3c1ccc3c(c1)OCO3)OCO2 | -3.84% | – |
| Nc1ccc(Cl)cc1 | 8.6% [at 116 µM] | – |
| CC[C@H]1C=CC=CC[C@@H](C)[C@H](O)[C@@](C)(O)C(=O)[C@@H](C)[C@H](O)[C@@H](C)C(=O)[C@@H](C)[C@H](O)[C@@H](C)C=CC(=O)O[C@@H]2[C@@H](C)[C@H](CC1)O[C@]1(CC[C@H](C)[C@H](C[C@@H](C)O)O1)[C@H]2C | – | 6.1 nM (active) |
| O=[N+]([O-])c1c2ccccc2cc2ccccc12 | -5.56% [at 116 µM] | – |
| O=C(O)C(Cl)Cl | 8.6% | – |
| CCOP(=O)(OCC)C(C)NC(=O)N(CCCl)N=O (stereo not given) | 14.6% | – |
| Nc1c(Cl)c(Cl)c(Cl)c(Cl)c1Cl | 11.6% [at 116 µM] | – |
| C[C@@]12OC(=O)[C@]1([C@@H](O)[C@@H]1C=CCCC1)NC(=O)[C@H]2CCCl | – | 137 nM (active) |
| CC(C)N(CCNC(=O)CN1CCCC1=O)C(C)C | -1.18% | – |
| COc1cc2cc(c1Cl)N(C)C(=O)C[C@H](OC(=O)C(C)C)[C@]1(C)O[C@H]1[C@H](C)[C@@H]1C[C@@](O)(NC(=O)O1)[C@H](OC)C=CC=C(C)C2 | – | 48.5 nM (active) |
| O=C(O)c1cc(Oc2ccc(C(F)(F)F)cc2Cl)ccc1[N+](=O)[O-] | -0.0181% | – |
| C[C@@H]1[C@H](O)[C@@H](C)C=CC=CCCC=CC=CC=CC=C[C@H](O[C@H]2O[C@@H](C)[C@H](O)[C@@H](N)[C@@H]2O)CC2O[C@](O)(C[C@@H](O)[C@H](O)CC[C@@H](O)C[C@@H](O)C[C@@H](O)CC(=O)O[C@H]1C)C[C@H](O)[C@H]2C(=O)O | 7.33% | – |
| CC(C)N[C@@H]1CCn2c(=O)[nH]c3cccc(c32)[C@@H]1O | – | 3060 nM (active) |
| O=S(=O)(O)C(F)(F)C(F)(F)C(F)(F)C(F)(F)F | 10.9% [at 116 µM] | – |
| C[C@]12Cc3cn[nH]c3C[C@@H]1CC[C@@H]1[C@H]2CC[C@@]2(C)[C@H]1CC[C@]2(C)O | -12.5% | – |
| CCC(=O)OC1CCC2C3CCC4=CC(=O)CC[C@@]4(C)C3CC[C@]12C (stereo not given in full) | 5.38% | – |
| CC[N+]1(CCOC(=O)C(O)(c2ccccc2)c2ccccc2)CCCCC1 | -0.539% | – |
| O=C(Nc1ccncc1)C(=O)c1cn(Cc2ccc(Cl)cc2)c2ccccc12 | – | 137 nM (active) |
| C=CC(=O)NCNC(=O)C=C | -12.3% [at 116 µM] | – |
| COC1=CC(C)=C[C@@H](C)[C@@H](O)[C@@H](C)CC(C)=CC=C[C@H](OC)[C@H]([C@@H](C)[C@@H](O)[C@H](C)[C@@]2(O)C[C@@H](O)[C@H](C)[C@@H](C(C)C)O2)OC1=O | – | 4.9 nM (active) |
